# About 83,000 compounds went through this panel and 20% of them were active in at least one assay; those are over-represented in the sample as a whole.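 Note: values are percent growth. 100 is the growth of untreated cells, values between 100 and 0 indicate rising inhibition; between -100 and 0 indicates cell death.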 Active and inactive are the calls of the source. The calls were made as follows: active = growth percent below 10; inactive = the rest.
# System: HCT-116 colon
# Experiment: NCI-60 one-dose screen, 48 h (100 = growth as untreated, 0 = no growth, -100 = all killed)
# Conditions: 10 µM unless noted
row,Structure (SMILES),growth
1,COc1ccc(CCN2C(=O)CSC2=S)cc1,84.6% (inactive)
2,CCn1c(SCC(=O)Nc2cccc(C(=O)/C=C/c3ccc(C)cc3)c2)nc2ccccc2c1=O,10.8% (inactive)
3,O=C1[C@@H]2Cc3c([nH]c4ccccc34)[C@H](c3c(Cl)cccc3Cl)N2C(=O)CN1C1CCN(CC2CCCCC2)CC1,4.3% (active)

# System: HCC-2998 colon
# Experiment: as above
# Conditions: 10 µM unless noted
row,Structure (SMILES),growth
1,COc1ccc(-n2c(SCc3n[nH]c(=S)o3)nc3ccc(Cl)cc3c2=O)cc1,101% (inactive)
2,CNC(=O)c1cc(Oc2ccc3nc(NC(=O)c4ccc(N5CCOCC5)c(C(F)(F)F)c4)sc3c2)ccn1,96.3% (inactive)
3,COc1ccc(/C=C(/C)c2ccc3ccc(OC)cc3[o+]2)c(O)c1,114% (inactive)
4,O=C1[C@H]2Cc3c([nH]c4ccccc34)[C@@H](c3ccc(Br)cc3)N2C(=O)CN1C1CCN(CC2CCCCC2)CC1,-98.8% (active)
5,O=C(c1ccc(O)cc1)[C@@H]1CN[C@@]2(C(=O)Nc3ccccc32)[C@H]1c1ccc(F)cc1,113% (inactive)
6,COc1ccc(/C=C(\C#N)C(=O)N2c3ccccc3Sc3ccc(SC)cc32)cc1F,90.5% (inactive)
7,CN1CCN(Cc2ccc(NC(=O)c3cncc(C#Cc4cnn5cccnc45)c3)cc2C(F)(F)F)CC1,12.7% (inactive)
8,CCOC(=O)c1c(NC(=O)c2ccccc2C(F)(F)F)sc2c1CCC(=O)C2,65.2% (inactive)
9,Nc1nc(-c2cccc([N+](=O)[O-])c2)c(N=Nc2ccccc2)s1,71.6% (inactive)
10,Cc1ccc(C(=O)NN2C(=O)/C(=C/C=C/c3ccco3)SC2=S)cc1,107% (inactive)
11,Cc1nc(-c2ccccc2O)ccc1C(=O)N=Nc1c(O)[nH]c2ccc(Br)cc12,123% (inactive)
12,NS(=O)(=O)c1ccc(-n2cc(-c3cccc(NC(=O)c4ccc(N5CCOCC5)c(C(F)(F)F)c4)c3)nn2)cc1,66% (inactive)
13,CCc1cccc(NC(=O)CNc2cc(S(=O)(=O)N(C)C)cc(C)c2C)c1,123% (inactive)
14,COc1ccc(-c2nc3cccc(O)c3c(=O)n2Cc2ccccc2)cc1COc1ccc(NC(C)=O)cc1,67.8% [3 µM] (inactive)
15,O=C(CN1CCN(c2cc(=O)n(-c3ccccc3)c3ccccc23)CC1)Nc1nc(-c2ccc(Cl)cc2)cs1,92.4% (inactive)
16,Cc1c(Cl)cccc1S(=O)(=O)Nc1ccc2c(c1)C(=O)N(C1CCC(=O)NC1=O)C2=O (stereo unspecified),67.9% (inactive)
17,C#CC(=O)N(c1ccc(OC)cc1OC)C(C(=O)NCC(=O)OCC)c1cccs1 (stereo unspecified),110% (inactive)
18,COc1ccccc1N1CCN(C2=CC(=O)C(C)=C(C)C2=O)CC1,110% (inactive)
19,COc1cc(/C=C2\C(=O)Nc3ccccc32)ccc1OCc1ccc(Cl)cc1,123% (inactive)

row,Structure (SMILES),growth
1,Nc1ncc(-c2ccc3ncnc(N4CCc5cc(F)c(F)cc54)c3c2)cn1,31.9% (inactive)
2,COc1ccc(-c2nc(C(Cl)Cl)nc3cc(-c4ccccc4)nn23)cc1,-37.8% (active)
3,Cc1cc(-c2ccc(Cl)cc2)n(Cc2nnc(SCC(=O)Nc3ccc(S(N)(=O)=O)cc3)n2-c2ccc([N+](=O)[O-])cc2)n1,97.8% (inactive)
4,CN1c2ccccc2Sc2cc(C=C(C#N)C#N)ccc21,97.3% (inactive)
5,CC(C)(C)c1ccc(-c2nnc(-c3nc4ccccc4nc3Cl)o2)cc1,98.5% (inactive)
6,O=C(Cn1cc[n+](CC(=O)c2ccc(-c3ccccc3)cc2)c1)Nc1cccc2cccnc12,51.7% (inactive)
7,N#Cc1cccc(/C(N)=N/C(N)=N/c2nc3ccccc3s2)c1,55.7% (inactive)
8,COc1ccccc1-n1cc(C#N)c(N)c1C(=O)c1ccc(Cl)cc1,68.2% (inactive)
9,N=c1c2cc(-c3ccccc3)oc2ncn1/N=C/c1ccc(Br)cc1,100% (inactive)
10,CC1(COc2ccc3ncc(C#Cc4cncc(C(=O)Nc5cccc(C(F)(F)F)c5)c4)n3n2)COC1,86.9% (inactive)
11,Cc1cc(C(NC(=O)CCCCCNc2cccc3c2C(=O)N(C2CCC(=O)NC2=O)C3=O)c2ccc3c(c2)OC(F)(F)O3)c(O)c2ncccc12 (stereo unspecified),79.2% (inactive)
12,N#Cc1c(NC(=O)c2cccc(C(F)(F)F)c2F)sc2c1CCC(=O)C2,-29.6% (active)
13,O=C(CN1CCN(c2cc(=O)n(-c3ccccc3)c3ccccc23)CC1)Nc1nc(-c2ccccc2)cs1,81.8% (inactive)
14,CN(C)CCCOc1ccc2c(c1)CN(C(=O)c1cc(C(=O)N3Cc4cccc(F)c4C3)ccc1O)C2,114% (inactive)
15,O=C(CSc1nnc(-c2ccc(Cl)cc2)n1-c1ccccc1)Nc1ccc(Br)cc1,77.9% (inactive)
16,CC1(C)CC[C@]23CC[C@]4(C)[C@H](CC[C@@H]5[C@@]6(C)CCCN(CO)C(C)(C)[C@@H]6CC[C@]54C)[C@H]2[C@H]1OC3,3.53% (active)
17,COc1ccc(CCN2C(=O)CSC2=S)cc1,110% (inactive)
18,CCn1c(SCC(=O)Nc2cccc(C(=O)/C=C/c3ccc(C)cc3)c2)nc2ccccc2c1=O,78.7% (inactive)
19,O=C1[C@@H]2Cc3c([nH]c4ccccc34)[C@H](c3c(Cl)cccc3Cl)N2C(=O)CN1C1CCN(CC2CCCCC2)CC1,73.4% (inactive)

# From PubChem BioAssay (NCI)
